# Source: PubChem BioAssay AID720517 (National Center for Advancing Translational Sciences (NCATS), 2013)
# Inconclusive results are not listed. Entries that show only a call come without a potency. Active and inactive are the calls of the source. The call rests on the fitted dose curve; in most records, active means well fitted activation curve with a large enough effect; inconclusive means small, poorly fitted or top-dose-only effect; inactive means flat fitted curve, though single readings scatter.
# Assay: qHTS for Inhibitors of Cell Surface uPA Generation: FP59 Counterscreen for Cherry-picked Compounds
# Conditions: FP59 anthrax toxin cytotoxicity counterscreen, cells; series mostly up to 115 µM
row,SMILES,Potency
1,COc1cc2cc(CN(CCN3CCOCC3)C(=O)Nc3ccc(F)cc3)c(=O)[nH]c2cc1OC,inactive
2,C[C@H](CO)N1C[C@H](C)[C@@H](CN(C)C(=O)Nc2ccccc2)Oc2ccc(NC(=O)Cn3cnnn3)cc2C1=O,inactive
3,Cc1ccc(OCc2cc(C(=O)N(C)Cc3cc(C4CC4)n[nH]3)no2)cc1C,inactive
4,CCOc1cc(N2CCOCC2)c(OCC)cc1NC(=O)c1[nH]c(C)c(C(C)=O)c1C,inactive
5,COc1ccc2cc(CCNC(=O)c3ccc4c(c3)OCO4)c(=O)[nH]c2c1,inactive
6,CCN(CC)S(=O)(=O)c1ccc(NC(=S)Nc2ccc(F)cc2)cc1,inactive
7,Cc1nc(NC2CCCCC2)c2nnn(Cc3ccccc3Cl)c2n1,inactive
8,CN1CC[C@]23c4ccccc4N[C@H]1[C@]21CCN(C)[C@H]3Nc2ccccc21,inactive
9,COc1ccc(NC(=O)c2nn(C)c3c2CS(=O)(=O)c2ccccc2-3)cc1,inactive
10,COc1ccc(-c2csc(NC(C)c3nc4cc(C(=O)NCCCO)ccc4n3Cc3ccc(C)cc3)n2)cc1 (centres undefined),inactive
11,COc1ccc(NC(=O)c2cccnc2N2CCOCC2)cc1,inactive
12,O=C1[C@H]2[C@@H](c3ccc(F)cc3)N3C(=O)N(c4cccc(Br)c4)C(=O)[C@@]3(Cc3ccc(Cl)cc3)[C@H]2C(=O)N1C1CCCCC1,inactive
13,COc1ccc(CCN=c2c([N+](=O)[O-])nn(-c3cccc(C)c3)n2O)cc1OC,inactive
14,CC(C)(C)S(=O)(=O)N1C[C@H]2CC/C=C\C/C(c3ccccc3)=C\2[C@@H]1CCO,inactive
15,O=[N+]([O-])c1cccc(-c2noc(-c3cccs3)n2)c1,inactive
16,O=S(=O)(NCC(c1cccnc1)N1CCOCC1)c1ccccc1 (centres undefined),inactive
17,CCn1nc(NS(=O)(=O)c2ccccc2)c2cc3cc(C)ccc3nc21,inactive
18,CCOc1ccc(C(=O)NCC(=O)N2CCN(C/C=C/c3ccccc3)CC2)cc1OCC,inactive
19,O=C(CSc1ccc(Cl)cc1)Nc1ccc(C2SCCS2)cc1,inactive
20,CCN(CC)CCCn1c2c(c(SCC(=O)Nc3cccc4ccccc34)nc1=O)CCC2,inactive

row,SMILES,Potency
1,Cc1cc(NC(=O)COc2cccc([N+](=O)[O-])c2)no1,inactive
2,CC(/C=C/C1(O)C(C)CC(O)CC1(C)C)OC1OC(CO)C(O)C(O)C1O (centres undefined),inactive
3,Cc1ccccc1-c1nnc(SCC(=O)NCC2CCCO2)o1 (centres undefined),inactive
4,O=C(O)CCCC(=O)NCCCCc1ccccc1,inactive
5,CC(=O)Nc1c2c(nn1-c1cccc(C)c1)CSC2,inactive
6,C/C=C/C(=O)Nc1cccc(C2=NOC3(C2)C[C@@H](C(N)=O)N(C(=O)c2cc([N+](=O)[O-])cc([N+](=O)[O-])c2C)C3)c1 (some centres undefined),inactive
7,COc1ccc(C(=O)c2sc(Nc3ccccc3)nc2N)cc1,inactive
8,CNC(=S)N1C2CCCC1CC(NC(=O)c1ccc(F)cc1)C2 (centres undefined),inactive
9,Cc1cc(C)nc(N2N=C(C(F)(F)F)CC2=O)n1,inactive
10,C=CC1=C(C(=O)O)N2C(=O)[C@@H](NC(=O)/C(=N\O)c3csc(N)n3)[C@H]2SC1 (stereo in doubt),inactive
11,Cc1cc(C)c(S(=O)(=O)N2CCCOC2CNC(=O)C(=O)NCc2cccs2)c(C)c1 (centres undefined),inactive
12,CC(C)C[C@H]1CN([C@@H](CC(C)C)CN2CCCC2CN2C(=S)NC[C@@H]2Cc2ccc(O)cc2)C(=S)N1CC1CCCCC1 (some centres undefined),inactive
13,O=C(c1cc2cc([N+](=O)[O-])ccc2s1)N1CCOCC1,inactive
14,CCCCOc1ccc(S(=O)(=O)N2CCCCC2)cc1,inactive
15,CC1(C(=O)OCC(=O)Nc2ccc(Cl)cn2)CC1(Cl)Cl (centres undefined),inactive
16,Cc1ccc(C)c(NC(=O)CCN2CCN(c3ccccc3F)CC2)c1,inactive
17,CCN(CC)CCNC(=O)/C(=C/c1cn(CC)c2ccccc12)NC(=O)c1cc(OC)c(OC)c(OC)c1,inactive
18,Cc1cccc(NC(=O)C2CCCN(S(=O)(=O)c3ccc4[nH]c(=O)ccc4c3)C2)c1 (centres undefined),inactive
19,CN(CC(=O)NCCCn1ccnc1)S(=O)(=O)c1ccc(Cl)cc1,inactive
